ATG4B inh: ATG4B (human) cysteine protease inhibition. Q9Y4P1. ATG4B cleavage of LC3-PLA2, NBD-HPC fluorescence, 1 h. inhibition, % at 8.33 µM. hit rate 0.51% among 340,000. AID 504462; in the data active = inhibition above about 40%
Target sequence (Q9Y4P1 whole entry, looked up): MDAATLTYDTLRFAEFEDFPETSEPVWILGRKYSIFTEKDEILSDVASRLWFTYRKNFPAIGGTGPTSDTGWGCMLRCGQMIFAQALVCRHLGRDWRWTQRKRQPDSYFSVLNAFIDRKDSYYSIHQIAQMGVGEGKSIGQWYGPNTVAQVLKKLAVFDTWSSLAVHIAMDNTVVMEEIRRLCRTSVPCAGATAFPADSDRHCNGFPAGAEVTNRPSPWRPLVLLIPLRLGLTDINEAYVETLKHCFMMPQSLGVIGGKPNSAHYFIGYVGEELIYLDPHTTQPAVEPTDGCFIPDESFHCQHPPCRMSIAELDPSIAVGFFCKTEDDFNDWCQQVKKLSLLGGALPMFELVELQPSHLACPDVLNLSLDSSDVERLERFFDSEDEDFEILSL
DAGLB inh: diacylglycerol lipase beta (human) inhibition. Q8NCG7. HEK293T DAGLB membrane lysate, EnzChek fluorogenic substrate. inhibition, % at 5.17 µM. hit rate 0.059% among 340,000. AID 504411; in the data active = inhibition above about 34%;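 note: 0% = enzyme with vehicle and 100% = wells lacking enzyme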
PAFAH2 inh: PAFAH2 (human) inhibition. Q99487. recombinant PAFAH2, FP-rhodamine activity probe, fluorescence polarization. inhibition, % at 3.39 µM. hit rate 0.99% among 340,000;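 active = inhibition above the mean over all tested compounds plus 3 SD, cut at about 30% in these data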;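 note: inhibitors block probe labeling of enzyme so polarization drops; 0% = enzyme with DMSO and 100% = wells lacking PAFAH2 protein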
PAFAH1B2 FP inh: PAFAH1B2 (human) inhibition; recombinant PAFAH1B2, FP-rhodamine activity probe, fluorescence polarization; hit rate 1.2% among 340,000; inhibition, % at 3.39 µM; AID 492953; P68402;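 active = inhibition above the mean of all tested compounds plus 3 SD, cut at about 24% in these data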;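 note: 0% = enzyme with DMSO and 100% = wells lacking PAFAH1B2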
Target sequence (P68402 whole entry, looked up): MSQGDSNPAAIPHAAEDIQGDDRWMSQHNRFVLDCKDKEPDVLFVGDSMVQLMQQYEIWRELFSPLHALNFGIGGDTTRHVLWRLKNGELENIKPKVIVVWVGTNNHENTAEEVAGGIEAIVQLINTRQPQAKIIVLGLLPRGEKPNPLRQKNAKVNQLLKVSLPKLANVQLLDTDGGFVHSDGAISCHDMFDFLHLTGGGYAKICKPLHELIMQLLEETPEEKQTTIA
pPAFAH FP inh: pPAFAH (human) enzyme inhibition | hit rate 1.5% among 330,000 | recombinant pPAFAH, FP-rhodamine probe fluorescence polarization | inhibition, % at 3.39 µM;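 active = inhibition above the mean inhibition across the screen plus 3 SD, cut at about 25% in these data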;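 note: inhibitors block binding of the rhodamine activity-based probe so polarization drops; 0% = enzyme with DMSO and 100% = wells lacking pPAFAH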
PAFAH1B3 FP inh: blocks human PAF acetylhydrolase 1B catalytic subunit 3. Q15102. hit rate 0.28% among 340,000. recombinant PAFAH1B3, FP-rhodamine probe, fluorescence polarization. inhibition, % at 3.39 µM;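 active = inhibition above the screen-wide average of all tested compounds plus 3 SD, cut at about 25% in these data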;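 note: 0% = enzyme with DMSO only and 100% = wells lacking PAFAH1B3 protein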
ATG4B confirm: confirmation of human ATG4B inhibitors; ATG4B protease fluorescent substrate cleavage assay; inhibition, % at 8.33 µM; hit rate 92% among 320; AID 504757; shares compounds with ATG4B inh; in the data active = inhibition above about 39%
PLA2 ctr: PLA2 (human) inhibition in ATG4B counter-screen; shares compounds with ATG4B inh; purified PLA2, NBD-C6-HPC fluorescence, 45 min; inhibition, % at 8.33 µM; hit rate 66% among 1,600; in the data active = inhibition above about 50%
An asterisk follows results filed as active; nt = no result shown; ! = not confirmed by another sample. Rows were chosen to be rich in hits. Some 3% of all compounds tested hit in one or more screens of this group.

SMILES	ATG4B inh	DAGLB inh	PAFAH2 inh	PAFAH1B2 FP inh	pPAFAH FP inh	PAFAH1B3 FP inh	PLA2 ctr	others
COc1ccccc1OCC(=O)Nc1cc(S(=O)(=O)N2CCCCC2)ccc1N1CCCCC1	41.8*	-8.6	-2.0	-5.0	-2.0	-7.9	0.6
O=C(CSc1nnc(-c2ccccc2)o1)Nc1ccccc1F	2.2	-2.2	13.3	5.0	2.3	5.5	nt
COc1ccc(S(=O)(=O)N2CCCCC2)cc1NC(=S)Nc1cccc(Cl)c1C	71.4*	-1.5	-7.0	-1.9	-1.7	2.2	73.0*
COc1ccc(S(=O)(=O)Nc2ccccc2C(=O)N2CCOCC2)cc1C	-9.4	2.8	-11.3	1.9	-5.1	0.8	nt
Cc1ccccc1C(=O)Nc1sc2c(c1C(=O)O)CCC2	52.5*	5.7	7.5	5.6	4.1	3.4	49.4
COc1ccc(Br)c(C(=O)OCC(=O)NC2CCCCCCC2)c1	nt	-10.2	nt	nt	nt	nt	nt
CCOC(=O)c1c(C)nc2c(c1-c1ccccc1)C(=O)c1ccccc1-2	79.2*	-7.9	6.4	0.6	6.7	10.4	71.0*
CCS(=O)(=O)c1ccc(O)c(NC(=O)COc2ccc(OC)cc2)c1	-5.1	2.7	18.3	-0.4	4.0	3.8	nt
COc1cccc(/C=C/C(=O)OCC(=O)N2c3ccccc3CC2C)c1OC (stereo not drawn)	-0.8	-3.6	18.6	2.7	nt	7.2	nt
CCCCCCCCCCCCCCCC[n+]1ccccc1	59.0*!	5.5	9.6	-4.1	nt	-4.5	37.6	ATG4B confirm=39.2*
Nc1nc(SCc2nnc(SCC(=O)O)n2-c2ccccc2)nc2sc3c(c12)CCCC3	46.1*	4.1	5.7	3.7	13.3	-1.5	63.0*
Cc1ccc(SCCNC(=O)/C=C/c2ccccc2Cl)cc1	56.2*	-11.3	-14.8	4.0	-0.4	-7.1	65.9*
CC1CC1c1ccc(/C=C(\C#N)C(=O)Nc2ccccc2Cl)o1 (stereo not drawn)	41.3*	-18.5	-6.3	-8.8	-1.0	6.6	50.6*
Cc1cccc(-n2c(SCc3ccc(C#N)cc3)nnc2-c2c[nH]c3ccccc23)c1	50.6*	-0.6	4.6	6.4	0.4	4.7	59.3*
NC(=O)c1cc2c(s1)-c1cc(Cl)ccc1SC2	44.4*	-1.7	6.1	6.0	1.3	5.4	35.8
O=C(COC(=O)c1cccnc1Cl)NCc1cccs1	0.1	-0.4	1.5	5.1	9.9	-5.2	nt
CC(=O)c1ccc(N(CC(=O)NCCc2ccccc2)C(=O)c2csnn2)cc1	-2.1	0.7	-8.2	5.7	1.0	7.6	nt
c1ccc2c(c1)Sc1cnccc1N2CC1CO1 (stereo not drawn)	nt	3.3	nt	nt	nt	nt	nt
Cc1cccc(N2CCN(C(=S)NCc3ccco3)CC2)c1C	45.9*	-11.8	-3.4	4.0	8.3	5.5	4.0
CCc1nc(SCC(=O)N2CC(=O)Nc3ccccc32)c2c(C)c(C)sc2n1	71.0*	-0.7	4.1	-6.9	-3.2	11.5	76.9*
CCCCOc1ccccc1C(=O)N(Cc1ccc(C)o1)C1CCS(=O)(=O)C1 (stereo not drawn)	0.7	2.7	2.5	2.5	0.4	6.1	nt
Nc1c(C(=O)Nc2ccc3c(c2)OCCO3)nnn1Cc1cccc(Br)c1	40.8*	1.3	-2.2	2.3	9.9	9.5	48.3
Cc1cc(C)c(S(=O)(=O)N2CCCCC2CCNC(=O)C(=O)NCCN2CCOCC2)c(C)c1 (stereo not drawn)	-2.8	-0.4	5.1	5.5	4.2	9.7	nt
O=C(Nc1ccccc1N1CCCC1)c1cccc(-c2cc3ccccc3oc2=O)c1	57.5*	-9.4	5.0	-2.6	10.4	6.1	66.7*
COc1cccc(/C=N/NC(=O)c2[nH]c(C)c(C(=O)N/N=C/c3cccc(OC)c3O)c2C)c1O	62.2*	12.7	-5.0	6.6	28.2*	45.2*	23.8	ATG4B confirm=32.8
SMILES	ATG4B inh	DAGLB inh	PAFAH2 inh	PAFAH1B2 FP inh	pPAFAH FP inh	PAFAH1B3 FP inh	PLA2 ctr	others
S=C(NCc1ccc(Cl)cc1)Nc1ccccc1	14.2	0.4	4.2	0.0	6.6	1.6	nt
COc1ccc(OC)c(-c2csc(NC(=O)CSc3ccc([N+](=O)[O-])cc3)n2)c1	-17.7	-2.4	3.4	3.0	7.1	-0.9	nt
CCOC(=O)Cc1nc2ccccc2[nH]1	6.7	-0.1	3.8	2.4	19.5	9.0	nt
CC(NC(=O)Cc1ccccc1)c1cc2c(cc1Br)OCCCO2 (stereo not drawn)	-12.6	0.1	6.6	1.8	3.0	1.9	nt
COc1cccc(N(CC(=O)NC2CCCCC2)C(=O)CCC(=O)Nc2nc(C)cs2)c1	-15.2	2.7	-1.0	-1.0	4.0	10.1	nt
Cc1[nH]nc2c1C1(CCN(C(=O)OCc3ccccc3)CC1)C(C#N)=C(N)O2	-9.5	1.3	6.9	2.3	-0.3	1.8	nt
NC(=O)CSc1nnc(-c2ccccc2)c(-c2ccccc2)n1	-1.9	-0.8	-2.7	5.4	1.2	0.7	nt
O=C(CCC1CCCC1)Nc1ccccc1-c1ccccc1	45.4*	-7.2	-1.9	8.6	6.4	-7.6	50.3*
O=C(O)c1ccc(-c2ccc(/C=C3\NC(=O)N(Cc4ccc(Cl)cc4)C3=O)o2)cc1Cl	48.9*	6.0	30.3*	7.7	nt	21.8	37.2	ATG4B confirm=60.1*
O=C(COC(=O)c1ccc(O)cc1)c1ccc2c(c1)OCCO2	-5.5	-1.7	13.6	2.7	nt	0.4	nt
CC1CCCc2sc3ncn(N)c(=N)c3c21 (stereo not drawn)	-3.3	-0.2	-2.2	0.1	-0.5	5.1	nt
CCOC(=O)C(Sc1cc(-c2ccccc2)nc2ncnn12)C(C)=O (stereo not drawn)	-3.6	0.0	1.0	3.1	2.6	0.6	nt
CC(=O)Nc1ccc(S(=O)(=O)NCCC(=O)Nc2cc(C)ccn2)cc1	4.2	2.4	0.0	3.8	3.4	11.4	nt
C#CCOCCOCCOCCNc1nc(N2CCN(C(=O)CCCCCCCCCCNC(=O)[C@H](CCCCN)n3cc(C)nn3)CC2)nc(N2CCN(C(=O)CCCCCCCCCCNC(=O)[C@H](CCCN=C(N)N)n3cc(C[C@@H](C)CC)nn3)CC2)n1	68.6*	nt	nt	nt	3.7	nt	70.0*
O=[N+]([O-])c1ccc(Cl)c(C2Nc3cccc4cccc(c34)N2)c1	53.7*	12.1	13.5	8.7	12.0	8.7	71.3*
COc1ccc(NS(=O)(=O)c2cccc(NC(=O)NC3CCCCC3)c2)cc1	54.4*	-1.2	-7.8	1.1	24.0	-0.5	64.8*
O=C(CCC1CCCCC1)Nc1ccccc1-c1ccccc1	52.8*	-11.8	1.4	12.7	-2.7	1.0	54.1*
C=CCn1c(=O)c2ccccc2n2c(Sc3nnnn3-c3ccccc3)nnc12	0.4	-0.7	-11.9	5.1	7.9	5.3	nt
CC(C)Cn1c(SC(C)C(=O)Nc2ccc3c(c2)OCCO3)nc2ccccc2c1=O (stereo not drawn)	49.4*	-8.3	-1.2	2.6	nt	6.4	55.1*

Bioassay records (PubChem)
